Measured values from article PMC7862700, “An all-to-all approach to the identification of sequence-specific readers for epigenetic DNA modifications on cytosine”.

Assays:
Assay in all cases: DAPPL (digital affinity profiling via proximity ligation, sequencing); 10 mM Tris-HCl pH 7.5, 50 mM NaCl, 1 mM DTT, 4% glycerol, room temperature, 30 min; GST-TFs on glutathione beads, 16-mer random dsDNA library, 0.1% formaldehyde crosslink after washing; high values mean tight binding
[1] = target: T1, FEV (Homo sapiens, UniProt Q99581 1-238); conditions: protein: recombinant; tags: N-terminal GST; dsDNA, one strand shown
T1 sequence: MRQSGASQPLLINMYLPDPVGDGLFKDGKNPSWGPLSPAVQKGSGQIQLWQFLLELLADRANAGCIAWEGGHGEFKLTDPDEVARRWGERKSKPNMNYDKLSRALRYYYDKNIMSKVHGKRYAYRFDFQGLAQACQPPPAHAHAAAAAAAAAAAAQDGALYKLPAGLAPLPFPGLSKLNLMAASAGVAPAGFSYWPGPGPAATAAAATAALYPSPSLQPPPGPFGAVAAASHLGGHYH
Procedure, shortened: (§1)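 In yeast, human transcription factors were expressed with a GST fusion, then pulled down on glutathione beads and given DNA barcodes. Pooled with a tag-only sample, they were exposed to 200 nmole of a 16-mer random double-stranded DNA library (Tris/NaCl/DTT/glycerol buffer, room temperature, 30 min), washed, crosslinked with 0.1% formaldehyde, proximity-ligated using BsaI/T4 ligase for 1 h at 37 °C, PCR-amplified and read on an Illumina NextSeq500. Each hexamer's frequency of reads for a factor, divided by the matching frequency for the tag-only sample, gives the binding signal.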

[2] = target: ETV5 (Homo sapiens, UniProt P41161 1-510); conditions: protein: recombinant; tags: N-terminal GST; dsDNA, one strand shown
Procedure, shortened: as §1

[3] = target: HSF1 (Homo sapiens, UniProt Q00613 1-529); conditions: protein: recombinant; tags: N-terminal GST; chain copies: 3; dsDNA, one strand shown
Procedure, shortened: as §1

[4] = target: T2, SPIC (Homo sapiens, UniProt Q8N5J4 1-248); conditions: protein: recombinant; tags: N-terminal GST; dsDNA, one strand shown
T2 sequence: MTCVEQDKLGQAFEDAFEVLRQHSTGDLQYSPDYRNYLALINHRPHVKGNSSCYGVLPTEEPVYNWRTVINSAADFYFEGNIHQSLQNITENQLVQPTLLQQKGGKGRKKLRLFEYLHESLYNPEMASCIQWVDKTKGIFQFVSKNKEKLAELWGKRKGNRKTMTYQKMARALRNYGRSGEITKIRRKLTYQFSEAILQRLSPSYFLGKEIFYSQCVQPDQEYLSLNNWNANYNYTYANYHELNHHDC
Procedure, shortened: as §1

[5] = target: ELF4 (Homo sapiens, UniProt Q99607 1-663); conditions: protein: recombinant; tags: N-terminal GST; dsDNA, one strand shown
Procedure, shortened: as §1

[6] = target: T3, ELK4 (Homo sapiens, UniProt P28324-2 1-405); conditions: protein: recombinant; tags: N-terminal GST; dsDNA, one strand shown
T3 sequence: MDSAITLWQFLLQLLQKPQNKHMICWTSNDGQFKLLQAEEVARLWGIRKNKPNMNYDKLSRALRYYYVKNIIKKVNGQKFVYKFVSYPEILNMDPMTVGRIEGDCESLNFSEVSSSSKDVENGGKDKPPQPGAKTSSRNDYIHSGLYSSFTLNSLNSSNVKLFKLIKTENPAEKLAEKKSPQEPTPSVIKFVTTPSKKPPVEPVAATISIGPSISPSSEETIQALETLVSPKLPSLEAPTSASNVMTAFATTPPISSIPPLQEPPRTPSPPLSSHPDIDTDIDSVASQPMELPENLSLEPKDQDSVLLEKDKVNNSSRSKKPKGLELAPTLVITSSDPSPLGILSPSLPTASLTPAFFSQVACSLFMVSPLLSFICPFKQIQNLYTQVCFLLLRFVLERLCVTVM
Procedure, shortened: as §1

[7] = target: T4, ETV2 (Homo sapiens, UniProt O00321 1-342); conditions: protein: recombinant; tags: N-terminal GST; dsDNA, one strand shown
T4 sequence: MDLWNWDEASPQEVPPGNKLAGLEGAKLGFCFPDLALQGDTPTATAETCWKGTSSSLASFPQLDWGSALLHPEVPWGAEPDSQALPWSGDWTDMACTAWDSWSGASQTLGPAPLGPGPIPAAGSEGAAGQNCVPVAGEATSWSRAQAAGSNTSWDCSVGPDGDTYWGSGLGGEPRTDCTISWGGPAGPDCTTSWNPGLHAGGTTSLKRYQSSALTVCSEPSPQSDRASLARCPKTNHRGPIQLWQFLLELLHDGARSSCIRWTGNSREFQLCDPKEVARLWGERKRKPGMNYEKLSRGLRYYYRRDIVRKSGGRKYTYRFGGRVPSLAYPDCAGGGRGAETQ
Procedure, shortened: as §1

[8] = target: T5, ELF3 (Homo sapiens, UniProt P78545 1-371); conditions: protein: recombinant; tags: N-terminal GST; dsDNA, one strand shown
T5 sequence: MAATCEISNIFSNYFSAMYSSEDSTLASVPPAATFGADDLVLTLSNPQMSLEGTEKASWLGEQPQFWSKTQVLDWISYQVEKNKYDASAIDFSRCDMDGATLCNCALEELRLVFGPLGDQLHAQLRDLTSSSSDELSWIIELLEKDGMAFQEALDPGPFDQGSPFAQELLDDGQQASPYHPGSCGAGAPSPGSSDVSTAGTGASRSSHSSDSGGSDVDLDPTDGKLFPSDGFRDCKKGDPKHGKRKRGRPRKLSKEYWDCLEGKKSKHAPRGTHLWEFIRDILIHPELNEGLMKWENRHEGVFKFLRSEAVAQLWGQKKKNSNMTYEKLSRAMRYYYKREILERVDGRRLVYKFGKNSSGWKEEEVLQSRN
Procedure, shortened: as §1

[9] = target: CRX (Homo sapiens, UniProt O43186 1-299); conditions: protein: recombinant; tags: N-terminal GST; dsDNA, one strand shown
Procedure, shortened: as §1

[10] = target: ETV1 (Homo sapiens, UniProt P50549 1-477); conditions: protein: recombinant; tags: N-terminal GST; dsDNA, one strand shown
Procedure, shortened: as §1

[11] = target: T6, ERF (Homo sapiens, UniProt P50548 1-548); conditions: protein: recombinant; tags: N-terminal GST; dsDNA, one strand shown
T6 sequence: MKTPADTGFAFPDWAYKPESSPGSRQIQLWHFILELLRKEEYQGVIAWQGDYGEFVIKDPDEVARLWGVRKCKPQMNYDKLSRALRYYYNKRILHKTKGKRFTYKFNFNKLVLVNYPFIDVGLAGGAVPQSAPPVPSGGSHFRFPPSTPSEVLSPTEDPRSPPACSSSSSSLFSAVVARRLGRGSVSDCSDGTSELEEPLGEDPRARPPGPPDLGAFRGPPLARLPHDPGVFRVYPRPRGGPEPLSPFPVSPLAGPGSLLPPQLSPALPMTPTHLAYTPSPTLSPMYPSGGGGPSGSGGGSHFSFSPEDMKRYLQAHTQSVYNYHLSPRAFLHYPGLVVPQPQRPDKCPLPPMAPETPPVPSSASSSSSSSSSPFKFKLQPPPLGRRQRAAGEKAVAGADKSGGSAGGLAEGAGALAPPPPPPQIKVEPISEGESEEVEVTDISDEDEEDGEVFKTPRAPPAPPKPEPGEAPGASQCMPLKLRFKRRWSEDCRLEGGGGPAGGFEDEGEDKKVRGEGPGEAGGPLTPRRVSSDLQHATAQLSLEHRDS
Procedure, shortened: as §1

[12] = target: T7, ETV3L (Homo sapiens, UniProt Q6ZN32 1-361); conditions: protein: recombinant; tags: N-terminal GST; dsDNA, one strand shown
T7 sequence: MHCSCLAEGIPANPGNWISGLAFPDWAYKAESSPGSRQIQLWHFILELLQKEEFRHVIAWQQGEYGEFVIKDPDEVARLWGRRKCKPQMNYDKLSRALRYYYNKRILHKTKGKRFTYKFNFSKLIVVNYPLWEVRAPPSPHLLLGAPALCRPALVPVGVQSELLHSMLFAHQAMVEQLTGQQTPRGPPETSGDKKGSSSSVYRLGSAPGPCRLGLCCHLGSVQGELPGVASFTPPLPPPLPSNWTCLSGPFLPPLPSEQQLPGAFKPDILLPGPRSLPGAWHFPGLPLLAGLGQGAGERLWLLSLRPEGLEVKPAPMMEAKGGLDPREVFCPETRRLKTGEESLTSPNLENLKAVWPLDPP
Procedure, shortened: as §1

[13] = target: T8, ETS2 (Homo sapiens, UniProt P15036 1-469); conditions: protein: recombinant; tags: N-terminal GST; dsDNA, one strand shown
T8 sequence: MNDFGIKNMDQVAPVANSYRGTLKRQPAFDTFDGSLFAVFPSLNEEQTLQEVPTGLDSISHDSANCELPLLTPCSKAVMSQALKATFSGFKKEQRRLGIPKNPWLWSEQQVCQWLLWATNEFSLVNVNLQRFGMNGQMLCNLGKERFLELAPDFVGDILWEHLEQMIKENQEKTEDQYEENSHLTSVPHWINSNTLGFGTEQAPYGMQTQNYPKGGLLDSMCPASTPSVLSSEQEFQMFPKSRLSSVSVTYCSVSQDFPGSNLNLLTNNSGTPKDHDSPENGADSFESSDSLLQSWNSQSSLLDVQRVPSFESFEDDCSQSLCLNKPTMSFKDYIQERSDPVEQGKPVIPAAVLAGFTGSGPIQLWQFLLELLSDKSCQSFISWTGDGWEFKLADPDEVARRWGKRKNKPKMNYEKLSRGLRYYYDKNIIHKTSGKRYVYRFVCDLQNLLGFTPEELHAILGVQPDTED
Procedure, shortened: as §1

[14] = target: T9, SPDEF (Homo sapiens, UniProt O95238 1-335); conditions: protein: recombinant; tags: N-terminal GST; dsDNA, one strand shown
T9 sequence: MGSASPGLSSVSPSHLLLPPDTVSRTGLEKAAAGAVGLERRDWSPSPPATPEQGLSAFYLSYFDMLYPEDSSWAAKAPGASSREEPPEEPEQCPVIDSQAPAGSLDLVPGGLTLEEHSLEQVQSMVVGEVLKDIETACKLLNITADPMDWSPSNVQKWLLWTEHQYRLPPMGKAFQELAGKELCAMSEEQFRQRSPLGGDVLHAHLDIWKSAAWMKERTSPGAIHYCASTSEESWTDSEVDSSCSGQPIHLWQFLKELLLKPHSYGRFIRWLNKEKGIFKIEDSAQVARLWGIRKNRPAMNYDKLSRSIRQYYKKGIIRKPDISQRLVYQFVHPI
Procedure, shortened: as §1

[15] = target: T10, ETV7 (Homo sapiens, UniProt Q9Y603 1-341); conditions: protein: recombinant; tags: N-terminal GST; dsDNA, one strand shown
T10 sequence: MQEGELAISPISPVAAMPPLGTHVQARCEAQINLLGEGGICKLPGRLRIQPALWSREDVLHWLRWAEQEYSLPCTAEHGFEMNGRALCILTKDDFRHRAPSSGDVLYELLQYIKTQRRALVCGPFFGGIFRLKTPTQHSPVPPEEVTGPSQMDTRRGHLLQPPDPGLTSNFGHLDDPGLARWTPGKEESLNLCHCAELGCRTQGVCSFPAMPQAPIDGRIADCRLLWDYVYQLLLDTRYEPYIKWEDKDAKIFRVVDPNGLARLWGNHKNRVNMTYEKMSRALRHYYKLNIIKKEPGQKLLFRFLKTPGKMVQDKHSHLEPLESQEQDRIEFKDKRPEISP
Procedure, shortened: as §1

[16] = target: T11, ELF5 (Homo sapiens, UniProt Q9UKW6-2 1-255); conditions: protein: recombinant; tags: N-terminal GST; dsDNA, one strand shown
T11 sequence: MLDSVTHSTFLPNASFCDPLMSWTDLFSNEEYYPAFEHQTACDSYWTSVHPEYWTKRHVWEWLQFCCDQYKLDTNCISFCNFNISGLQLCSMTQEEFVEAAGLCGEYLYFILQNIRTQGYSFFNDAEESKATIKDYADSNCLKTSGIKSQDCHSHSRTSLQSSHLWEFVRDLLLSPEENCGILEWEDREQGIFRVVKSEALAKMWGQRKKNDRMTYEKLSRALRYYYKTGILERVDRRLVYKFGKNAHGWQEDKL
Procedure, shortened: as §1

[17] = target: T12, ETV3 (Homo sapiens, UniProt P41162-2 1-143); conditions: protein: recombinant; tags: N-terminal GST; dsDNA, one strand shown
T12 sequence: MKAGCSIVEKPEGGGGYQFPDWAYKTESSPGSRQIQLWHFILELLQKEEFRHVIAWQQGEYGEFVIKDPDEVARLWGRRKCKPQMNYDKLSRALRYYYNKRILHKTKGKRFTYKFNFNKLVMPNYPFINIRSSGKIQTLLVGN
Procedure, shortened: as §1

[18] = target: ETV6 (Homo sapiens, UniProt P41212 1-452); conditions: protein: recombinant; tags: N-terminal GST; dsDNA, one strand shown
Procedure, shortened: as §1

Sequence of CRX (O43186 whole entry): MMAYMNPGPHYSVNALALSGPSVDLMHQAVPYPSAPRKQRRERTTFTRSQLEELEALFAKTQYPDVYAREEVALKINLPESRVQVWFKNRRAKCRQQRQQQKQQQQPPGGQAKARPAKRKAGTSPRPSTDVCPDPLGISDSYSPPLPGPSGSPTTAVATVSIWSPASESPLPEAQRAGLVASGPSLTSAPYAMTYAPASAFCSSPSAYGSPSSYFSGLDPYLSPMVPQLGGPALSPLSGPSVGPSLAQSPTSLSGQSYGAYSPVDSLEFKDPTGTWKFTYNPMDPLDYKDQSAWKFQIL
Sequence of HSF1 (Q00613 whole entry): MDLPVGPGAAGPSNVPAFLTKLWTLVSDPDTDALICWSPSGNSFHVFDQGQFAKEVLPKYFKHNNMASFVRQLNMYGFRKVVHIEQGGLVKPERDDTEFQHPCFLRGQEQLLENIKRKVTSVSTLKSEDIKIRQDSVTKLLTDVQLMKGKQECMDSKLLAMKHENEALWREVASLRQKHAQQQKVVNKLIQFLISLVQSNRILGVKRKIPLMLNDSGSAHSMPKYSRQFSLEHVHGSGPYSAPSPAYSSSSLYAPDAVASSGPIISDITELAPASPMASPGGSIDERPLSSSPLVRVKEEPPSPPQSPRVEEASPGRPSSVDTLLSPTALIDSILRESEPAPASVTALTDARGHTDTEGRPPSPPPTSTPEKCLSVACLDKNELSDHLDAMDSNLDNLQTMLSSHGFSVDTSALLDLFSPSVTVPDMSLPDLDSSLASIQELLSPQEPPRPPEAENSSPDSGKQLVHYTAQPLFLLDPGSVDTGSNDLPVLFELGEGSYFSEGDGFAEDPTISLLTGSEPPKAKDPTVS
Sequence of ETV6 (P41212 whole entry): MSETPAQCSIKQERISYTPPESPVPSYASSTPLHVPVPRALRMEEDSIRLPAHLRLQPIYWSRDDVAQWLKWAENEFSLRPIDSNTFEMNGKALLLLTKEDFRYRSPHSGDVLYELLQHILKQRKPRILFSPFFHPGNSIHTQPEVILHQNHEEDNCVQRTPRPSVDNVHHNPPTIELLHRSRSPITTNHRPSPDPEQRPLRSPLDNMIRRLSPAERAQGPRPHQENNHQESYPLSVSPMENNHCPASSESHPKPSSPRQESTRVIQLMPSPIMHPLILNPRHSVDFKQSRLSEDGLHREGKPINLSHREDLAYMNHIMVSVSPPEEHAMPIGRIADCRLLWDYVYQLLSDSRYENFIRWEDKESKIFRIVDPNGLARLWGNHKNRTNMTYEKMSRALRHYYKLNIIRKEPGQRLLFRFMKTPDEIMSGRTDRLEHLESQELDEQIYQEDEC
Sequence of ETV1 (P50549 whole entry): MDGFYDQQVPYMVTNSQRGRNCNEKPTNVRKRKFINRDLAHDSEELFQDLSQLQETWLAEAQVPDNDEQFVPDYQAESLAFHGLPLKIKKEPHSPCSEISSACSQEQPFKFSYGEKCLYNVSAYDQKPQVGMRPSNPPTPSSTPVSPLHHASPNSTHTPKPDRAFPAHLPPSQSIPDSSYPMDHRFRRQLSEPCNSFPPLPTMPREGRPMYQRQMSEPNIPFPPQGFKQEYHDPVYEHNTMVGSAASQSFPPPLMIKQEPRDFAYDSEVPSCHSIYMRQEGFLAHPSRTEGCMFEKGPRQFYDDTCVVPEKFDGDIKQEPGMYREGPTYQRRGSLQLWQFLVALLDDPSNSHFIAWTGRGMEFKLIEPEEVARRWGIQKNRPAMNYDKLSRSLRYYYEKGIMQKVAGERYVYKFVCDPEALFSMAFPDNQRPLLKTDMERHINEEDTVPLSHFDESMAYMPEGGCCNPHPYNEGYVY
Sequence of ETV5 (P41161 whole entry): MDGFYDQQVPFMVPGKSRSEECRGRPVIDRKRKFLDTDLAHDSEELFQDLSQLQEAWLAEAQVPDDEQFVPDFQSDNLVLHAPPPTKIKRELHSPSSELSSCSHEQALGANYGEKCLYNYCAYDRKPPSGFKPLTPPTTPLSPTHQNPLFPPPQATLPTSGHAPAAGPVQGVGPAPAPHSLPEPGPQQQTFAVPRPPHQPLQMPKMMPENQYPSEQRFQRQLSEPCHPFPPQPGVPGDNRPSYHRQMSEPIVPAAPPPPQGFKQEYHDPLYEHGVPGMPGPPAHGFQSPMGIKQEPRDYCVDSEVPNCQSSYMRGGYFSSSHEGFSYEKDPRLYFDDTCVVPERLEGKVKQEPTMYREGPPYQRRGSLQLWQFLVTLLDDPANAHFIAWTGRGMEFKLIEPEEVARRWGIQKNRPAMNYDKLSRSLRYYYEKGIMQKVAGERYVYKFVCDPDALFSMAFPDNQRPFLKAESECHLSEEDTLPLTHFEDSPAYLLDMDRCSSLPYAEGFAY
Sequence of ELF4 (Q99607 whole entry): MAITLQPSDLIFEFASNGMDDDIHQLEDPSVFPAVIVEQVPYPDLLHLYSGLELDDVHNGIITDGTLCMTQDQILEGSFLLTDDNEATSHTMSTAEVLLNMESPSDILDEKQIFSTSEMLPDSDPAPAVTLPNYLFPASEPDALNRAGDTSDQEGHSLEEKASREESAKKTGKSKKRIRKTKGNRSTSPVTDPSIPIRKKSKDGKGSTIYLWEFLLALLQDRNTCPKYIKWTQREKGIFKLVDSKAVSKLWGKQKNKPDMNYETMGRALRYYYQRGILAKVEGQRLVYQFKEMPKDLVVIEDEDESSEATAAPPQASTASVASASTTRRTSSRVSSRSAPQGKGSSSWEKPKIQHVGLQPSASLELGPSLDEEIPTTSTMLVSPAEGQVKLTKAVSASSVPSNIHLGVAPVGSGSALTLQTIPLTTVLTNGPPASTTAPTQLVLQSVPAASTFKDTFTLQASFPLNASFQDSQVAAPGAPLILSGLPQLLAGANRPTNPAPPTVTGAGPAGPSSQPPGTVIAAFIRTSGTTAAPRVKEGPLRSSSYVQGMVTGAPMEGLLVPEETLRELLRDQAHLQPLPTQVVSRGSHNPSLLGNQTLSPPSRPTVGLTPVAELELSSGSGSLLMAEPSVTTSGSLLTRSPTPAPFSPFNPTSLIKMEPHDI

Question: Which results are given for TTGGTT?
Answer: binding signal [1]: 1.31 fold enrichment (6-mer frequency, TF over GST control); binding signal [2]: 1.44 fold enrichment (6-mer frequency, TF over GST control); binding signal [3]: 1.18 fold enrichment (6-mer frequency, TF over GST control); binding signal [4]: 1.47 fold enrichment (6-mer frequency, TF over GST control); binding signal [5]: 1.42 fold enrichment (6-mer frequency, TF over GST control); binding signal [6]: 1.32 fold enrichment (6-mer frequency, TF over GST control); binding signal [7]: 1.29 fold enrichment (6-mer frequency, TF over GST control); binding signal [8]: 1.23 fold enrichment (6-mer frequency, TF over GST control); binding signal [9]: 1.29 fold enrichment (6-mer frequency, TF over GST control); binding signal [10]: 1.4 fold enrichment (6-mer frequency, TF over GST control); binding signal [11]: 1.43 fold enrichment (6-mer frequency, TF over GST control); binding signal [12]: 1.45 fold enrichment (6-mer frequency, TF over GST control); binding signal [13]: 1.48 fold enrichment (6-mer frequency, TF over GST control); binding signal [14]: 1.45 fold enrichment (6-mer frequency, TF over GST control); binding signal [15]: 1.52 fold enrichment (6-mer frequency, TF over GST control); binding signal [16]: 1.37 fold enrichment (6-mer frequency, TF over GST control); binding signal [17]: 1.36 fold enrichment (6-mer frequency, TF over GST control); binding signal [18]: 1.44 fold enrichment (6-mer frequency, TF over GST control)
